Experiment [1] has as its target Protein phosphatase methylesterase 1 (Homo sapiens) (UniProt Q9Y570). The experiment can be described thus: PME-1 inhibitor activity retest, confirmation, biochemical, fluorescence polarization, FP-Rh probe, triplicate (AID 2171).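 Further: 0% = enzyme with DMSO and 100% = wells lacking PME-1.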 Conditions: recombinant PME-1, FP-Rh probe fluorescence polarization; at 5.9 µM; hits give high values. (Polarisation of emitted light reports the rotation of a fluorescent probe.)

Experiment [2] deals with Nuclear receptor coactivator 3 (Homo sapiens) (UniProt Q9Y6Q9). Kind of experiment: SRC3 coactivator transcriptional activity inhibitors, confirmation, cell-based, luminescence, quadruplicate (AID 588792;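 active means mean inhibition over 43.08%, the solvent-only control mean plus 3 SD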;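 further: 0% = DMSO treated cells and 100% = gossypol at 36 µM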). Conditions: HEK293 GAL4-SRC3 luciferase reporter, at 3.6 µM, hits give high values. On the technique in general: Reporter assays use an easily measured gene product as a stand-in for the process of interest.
Nuclear receptor coactivator 3 (Homo sapiens), sequence (Q9Y6Q9 whole entry, looked up, the tested form may be a part): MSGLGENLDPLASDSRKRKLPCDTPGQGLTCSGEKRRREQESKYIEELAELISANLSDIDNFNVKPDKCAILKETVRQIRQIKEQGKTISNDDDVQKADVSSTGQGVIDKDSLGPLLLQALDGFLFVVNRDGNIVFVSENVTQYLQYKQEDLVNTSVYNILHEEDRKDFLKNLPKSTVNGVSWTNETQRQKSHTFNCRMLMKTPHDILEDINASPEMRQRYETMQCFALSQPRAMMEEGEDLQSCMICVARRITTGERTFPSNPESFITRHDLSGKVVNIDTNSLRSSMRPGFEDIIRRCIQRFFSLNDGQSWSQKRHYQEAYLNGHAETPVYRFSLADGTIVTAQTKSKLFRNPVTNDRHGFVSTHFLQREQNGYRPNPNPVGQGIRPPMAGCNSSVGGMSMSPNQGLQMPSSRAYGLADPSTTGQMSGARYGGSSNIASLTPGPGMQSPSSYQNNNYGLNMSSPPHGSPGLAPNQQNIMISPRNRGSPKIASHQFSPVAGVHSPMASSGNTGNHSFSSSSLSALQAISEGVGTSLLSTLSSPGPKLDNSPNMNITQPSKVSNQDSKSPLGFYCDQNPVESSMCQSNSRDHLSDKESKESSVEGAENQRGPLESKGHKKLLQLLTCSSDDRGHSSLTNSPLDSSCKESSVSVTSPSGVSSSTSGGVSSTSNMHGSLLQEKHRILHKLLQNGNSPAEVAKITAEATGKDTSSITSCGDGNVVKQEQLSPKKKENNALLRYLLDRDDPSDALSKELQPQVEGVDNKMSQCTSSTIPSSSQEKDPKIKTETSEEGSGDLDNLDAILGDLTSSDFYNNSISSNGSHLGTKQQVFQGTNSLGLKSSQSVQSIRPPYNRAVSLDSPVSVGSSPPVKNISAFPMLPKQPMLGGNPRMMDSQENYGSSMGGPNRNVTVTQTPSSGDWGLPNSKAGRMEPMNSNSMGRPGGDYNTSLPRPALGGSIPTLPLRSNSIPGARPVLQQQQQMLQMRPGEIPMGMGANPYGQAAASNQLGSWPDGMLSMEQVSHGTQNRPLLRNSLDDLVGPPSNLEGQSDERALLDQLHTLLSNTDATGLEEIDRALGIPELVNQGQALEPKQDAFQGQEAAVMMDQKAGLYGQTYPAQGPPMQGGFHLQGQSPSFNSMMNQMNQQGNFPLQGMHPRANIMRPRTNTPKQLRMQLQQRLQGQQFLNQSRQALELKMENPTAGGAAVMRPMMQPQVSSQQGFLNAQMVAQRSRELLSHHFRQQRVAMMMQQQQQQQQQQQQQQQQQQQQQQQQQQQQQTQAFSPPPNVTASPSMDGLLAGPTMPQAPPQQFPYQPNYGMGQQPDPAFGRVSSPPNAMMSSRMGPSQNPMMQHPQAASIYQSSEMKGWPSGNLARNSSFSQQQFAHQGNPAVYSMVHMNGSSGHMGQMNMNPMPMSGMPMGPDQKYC

Experiment [3] has as its system transactivating tegument protein VP16 (Human herpesvirus 1), Gal4-VP16 luciferase reporter. The experiment can be described thus: VP16 transactivation inhibitors, counter-screen for SRC3 inhibitor project, cell-based, luminescence, high throughput (AID 588794; in the data active means inhibition above about 30%). Conditions: mammalian cells, VP16-driven luciferase reporter luminescence; at 3.6 µM; hits give high values. In general terms: The purpose of a counterscreen is to sort out artefacts and off-target activity.

Experiment [4] has as its target Nuclear receptor coactivator 1 (Homo sapiens) (UniProt Q15788). The experiment can be described thus: SRC1 coactivator transcriptional activity inhibitors, confirmation, cell-based, luminescence, quadruplicate (AID 588820;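 active means mean inhibition above 46.68%, the untreated control wells mean plus 3 SD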;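 further: 0% = DMSO wells and 100% = gossypol 36 µM treated wells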). As to conditions: HEK293 GAL4-SRC1 luciferase reporter, at 3.6 µM, hits give high values.
Experiment [5] in a line: VP16 transactivation inhibitors, counter-screen for SRC1 inhibitor project, cell-based, luminescence, high throughput (AID 588824; in the data active means inhibition above about 25%). Conditions: cell-based VP16 transactivation luciferase luminescence; at 3.6 µM; hits give high values.
The test system of experiment [6] is transactivating tegument protein VP16 (Human herpesvirus 1). The experiment can be described thus: VP16 transactivation reporter inhibitors, counter-screen for SRC2 inhibitor project, cell-based, luminescence, single concentration (AID 652007; in the data active means inhibition above about 36%). Conditions: cell-based VP16 transactivation luciferase reporter, at 8.9 µM, hits give high values.
In experiment [7] the target is Nuclear receptor coactivator 2 (Homo sapiens) (UniProt Q15596). Kind of experiment: SRC2 coactivator transcriptional activity inhibitors, confirmation, cell-based, luminescence, HEK293, triplicate (AID 652008;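 active means mean inhibition above 46.5%, the solvent-only control mean plus 3 SD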;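 further: 0% = DMSO-treated cells and 100% = Gossypol at 36 µM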). Conditions: HEK293 GAL4-SRC2 luciferase reporter, at 8.9 µM, hits give high values.
In experiment [8] the target is Glutathione S-transferase omega-1 (Homo sapiens) (UniProt P78417). Kind of experiment: GSTO1 inhibitor hit confirmation, counter-screen for RBBP9 inhibitor project, biochemical, fluorescence polarization, triplicate (AID 2176;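 active means inhibition above the primary screen's cutoff, its mean inhibition plus 3 SD, cut at about 35% in these data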;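 further: loss of polarization as inhibitors block binding of rhodamine sulfonate ester activity probe; 0% = GSTO1 with DMSO and 100% = wells lacking GSTO1 enzyme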). Conditions: recombinant GSTO1, probe fluorescence polarization; at 5.96 µM; hits give high values.
Glutathione S-transferase omega-1 (Homo sapiens), sequence (P78417 whole entry, looked up): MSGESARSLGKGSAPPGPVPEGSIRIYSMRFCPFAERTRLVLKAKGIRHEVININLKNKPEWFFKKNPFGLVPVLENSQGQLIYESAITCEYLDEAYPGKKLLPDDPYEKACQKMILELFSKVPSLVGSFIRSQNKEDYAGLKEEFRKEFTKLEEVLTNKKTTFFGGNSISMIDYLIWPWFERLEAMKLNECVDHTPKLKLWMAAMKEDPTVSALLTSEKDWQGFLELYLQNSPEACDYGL
Experiment [9] in a line: StAR promoter reporter inhibitors, counter-screen for LRH-1 inverse agonist project, cell-based, luminescence, high throughput (AID 651611; in the data active means inhibition above about 28%). As to conditions: StAR promoter luciferase reporter counterscreen, at 3.6 µM, hits give high values.
Experiment [10] deals with Nuclear receptor subfamily 5 group A member 2 (Homo sapiens) (UniProt O00482). Kind of experiment: LRH-1 (NR5A2) inverse agonists, retest, confirmation, cell-based, luminescence (AID 651613; in the data active means inhibition above about 42%;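 further: HEK293T cells co-transfected with LRH-1 and StAR promoter luciferase reporter; 0% = vehicle wells and 100% = parental cells lacking receptor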). Conditions: cell-based LRH-1 luciferase reporter, inverse agonism; at 3.6 µM; hits give high values.
Nuclear receptor subfamily 5 group A member 2 (Homo sapiens), sequence (O00482 whole entry, looked up): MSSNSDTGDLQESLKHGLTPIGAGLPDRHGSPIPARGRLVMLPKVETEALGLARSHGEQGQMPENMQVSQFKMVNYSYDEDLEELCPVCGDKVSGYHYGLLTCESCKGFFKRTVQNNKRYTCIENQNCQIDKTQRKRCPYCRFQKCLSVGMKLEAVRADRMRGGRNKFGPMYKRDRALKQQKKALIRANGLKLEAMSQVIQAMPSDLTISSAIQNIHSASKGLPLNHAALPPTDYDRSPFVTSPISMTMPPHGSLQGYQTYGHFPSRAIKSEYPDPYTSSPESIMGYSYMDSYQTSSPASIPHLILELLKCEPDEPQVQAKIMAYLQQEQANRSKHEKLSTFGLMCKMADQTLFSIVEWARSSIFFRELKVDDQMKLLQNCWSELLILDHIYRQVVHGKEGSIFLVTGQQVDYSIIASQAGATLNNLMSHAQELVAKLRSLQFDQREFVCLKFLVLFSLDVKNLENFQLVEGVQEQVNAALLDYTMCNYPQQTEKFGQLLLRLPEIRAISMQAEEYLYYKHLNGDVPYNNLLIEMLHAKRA
The target in experiment [11] is Steroidogenic factor 1 (Homo sapiens) (UniProt Q13285). Kind of experiment: SF1 (NR5A1) inverse agonists, counter-screen for LRH-1 inverse agonist project, cell-based, luminescence, high throughput (AID 651614; in the data active means inhibition above about 44%;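 further: cells cotransfected with StAR promoter reporter and SF1 expression vector; 0% = vehicle on cells with receptor and 100% = vehicle on cells lacking receptor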). As to conditions: cell-based SF1 luciferase reporter, at 3.6 µM, hits give high values.
Steroidogenic factor 1 (Homo sapiens), sequence (Q13285 whole entry, looked up, the tested form may be a part): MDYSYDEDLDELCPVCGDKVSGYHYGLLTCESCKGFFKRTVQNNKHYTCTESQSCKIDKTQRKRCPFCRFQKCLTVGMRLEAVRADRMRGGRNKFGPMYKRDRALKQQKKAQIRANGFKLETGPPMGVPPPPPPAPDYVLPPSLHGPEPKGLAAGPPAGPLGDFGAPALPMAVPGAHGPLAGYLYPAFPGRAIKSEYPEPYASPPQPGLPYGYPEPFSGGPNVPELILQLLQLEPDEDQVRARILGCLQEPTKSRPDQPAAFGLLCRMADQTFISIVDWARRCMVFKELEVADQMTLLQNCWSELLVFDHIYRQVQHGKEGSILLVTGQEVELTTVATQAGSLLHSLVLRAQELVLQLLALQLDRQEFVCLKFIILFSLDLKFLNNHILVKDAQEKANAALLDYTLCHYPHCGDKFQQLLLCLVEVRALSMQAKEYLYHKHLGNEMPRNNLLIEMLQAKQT
Experiment [12] is described as follows: VP16 transactivation reporter inhibitors, counter-screen for LRH-1 inverse agonist project, cell-based, luminescence, high throughput (AID 651615; in the data active means inhibition above about 33%). As to conditions: Gal4-VP16 luciferase reporter cells, at 3.6 µM, hits give high values.

A number with no mark means an inactive call. Some of the results follow. The source made the active and inactive calls.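 How the source made its calls, unless noted: active means inhibition above the hit cutoff set in the earlier primary screen (cut at about 27% in these data); inactive means the rest.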

The inhibition is the relative decrease from the control value, in per cent.

Protein phosphatase methylesterase 1 (Homo sapiens), sequence (Q9Y570 whole entry, looked up): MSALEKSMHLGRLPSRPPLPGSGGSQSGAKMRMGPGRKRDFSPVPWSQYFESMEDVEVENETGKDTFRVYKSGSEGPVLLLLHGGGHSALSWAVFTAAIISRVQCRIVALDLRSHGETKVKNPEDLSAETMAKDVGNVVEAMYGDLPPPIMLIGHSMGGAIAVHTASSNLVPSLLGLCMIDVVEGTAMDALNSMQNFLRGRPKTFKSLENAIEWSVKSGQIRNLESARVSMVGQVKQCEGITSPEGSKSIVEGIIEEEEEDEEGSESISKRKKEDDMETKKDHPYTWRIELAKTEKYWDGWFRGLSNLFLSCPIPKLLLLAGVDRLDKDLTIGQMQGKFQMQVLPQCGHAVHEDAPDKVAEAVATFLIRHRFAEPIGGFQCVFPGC
Nuclear receptor coactivator 1 (Homo sapiens), sequence (Q15788 whole entry, looked up, the tested form may be a part): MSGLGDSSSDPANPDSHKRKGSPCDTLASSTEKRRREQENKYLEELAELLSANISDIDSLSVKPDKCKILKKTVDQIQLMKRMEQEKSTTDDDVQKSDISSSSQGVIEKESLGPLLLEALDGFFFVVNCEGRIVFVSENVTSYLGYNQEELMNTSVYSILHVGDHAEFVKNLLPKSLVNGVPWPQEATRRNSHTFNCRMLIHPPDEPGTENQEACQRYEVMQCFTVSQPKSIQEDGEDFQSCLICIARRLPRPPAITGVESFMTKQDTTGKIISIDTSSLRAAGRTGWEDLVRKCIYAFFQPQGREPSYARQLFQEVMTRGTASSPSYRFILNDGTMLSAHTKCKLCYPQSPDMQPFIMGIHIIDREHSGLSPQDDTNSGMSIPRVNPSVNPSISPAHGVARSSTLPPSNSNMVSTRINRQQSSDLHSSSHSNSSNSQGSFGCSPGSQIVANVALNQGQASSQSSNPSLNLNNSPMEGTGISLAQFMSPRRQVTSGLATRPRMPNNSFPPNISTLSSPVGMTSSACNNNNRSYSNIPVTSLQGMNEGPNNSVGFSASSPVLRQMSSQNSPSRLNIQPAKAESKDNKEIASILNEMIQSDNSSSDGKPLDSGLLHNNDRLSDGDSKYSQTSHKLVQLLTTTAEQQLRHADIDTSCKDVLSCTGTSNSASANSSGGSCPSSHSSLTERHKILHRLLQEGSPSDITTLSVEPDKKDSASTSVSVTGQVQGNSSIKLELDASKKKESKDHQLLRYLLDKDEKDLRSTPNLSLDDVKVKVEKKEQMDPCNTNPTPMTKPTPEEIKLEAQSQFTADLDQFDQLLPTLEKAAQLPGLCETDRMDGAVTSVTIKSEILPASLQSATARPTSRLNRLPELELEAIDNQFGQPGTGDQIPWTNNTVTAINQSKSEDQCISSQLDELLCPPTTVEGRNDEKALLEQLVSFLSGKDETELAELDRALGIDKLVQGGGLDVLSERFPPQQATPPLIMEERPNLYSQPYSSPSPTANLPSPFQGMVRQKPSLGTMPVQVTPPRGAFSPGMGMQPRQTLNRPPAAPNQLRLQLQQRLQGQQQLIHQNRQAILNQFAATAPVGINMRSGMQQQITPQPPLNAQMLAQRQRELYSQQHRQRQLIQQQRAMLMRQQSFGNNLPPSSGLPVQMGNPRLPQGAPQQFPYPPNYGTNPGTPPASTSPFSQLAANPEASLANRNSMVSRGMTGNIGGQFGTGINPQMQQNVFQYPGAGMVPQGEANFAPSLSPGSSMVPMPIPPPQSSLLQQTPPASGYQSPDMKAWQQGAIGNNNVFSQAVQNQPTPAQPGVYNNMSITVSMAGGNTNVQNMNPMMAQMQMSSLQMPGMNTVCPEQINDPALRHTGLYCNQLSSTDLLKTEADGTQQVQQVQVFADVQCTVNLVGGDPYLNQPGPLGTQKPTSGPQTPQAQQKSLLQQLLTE

With `CCC(=O)NC(c1ccccc1Cl)c1c(O)ccc2ccccc12` (stereo unspecified), the inhibition in [1] is 53.2% (active).
Turning to `Nc1ccc(C(=O)N/N=C\c2cc(N=Nc3cccc4ccccc34)ccc2O)cc1`, the inhibition in experiment [1] is 15.1%; in experiment [2] it was 15.1%; in experiment [3], 17.7%; in [4] it was 14.5%; in [5], 31.8% (active).
Take `COc1cccc2c1C(=O)c1c(O)c3c(c(O)c1C2=O)C[C@@](O)(C(=O)CO)C[C@@H]3O[C@H]1C[C@H](N)[C@H](O)[C@H](C)O1`: the values for the inhibition in experiment [1], in experiment [2] and in experiment [3] were 36.3% (active), 49.7% (active) and 87.7% (active), respectively.
Consider `Oc1nc(Nc2ccccc2)sc1/C=C1\C=Nc2ccccc21`, for which the inhibition in experiment [1] was -2.4%.
Still for that read-out and setting: to `O=C(Nc1ccc(N2CCOCC2)cc1)Nc1ccc2nc(-c3ccco3)c(-c3ccco3)nc2c1` belongs 39.5% (active); to `Cc1cc(O)ccc1N=Cc1c(C(F)(F)F)[nH][nH]c1=O`, 12.2%.
For the compound `Cc1cc(C)nc(SCc2ccc(C(=O)N/N=C/c3cccc(O)c3O)cc2)n1`, the inhibition in [1] was -47%; in experiment [2], 28.5%; in experiment [3] it was 38.9% (active); in experiment [4], 27.1%; in experiment [5], 23.9%.
In the case of `CCCOc1ccc(/C=N/NC(=S)Nc2ccccc2[N+](=O)[O-])c(O)c1`, the inhibition is 27.9% (active) in experiment [1], 74.5% (active) in experiment [6] and 84% (active) in [7].
As for `Cc1ccc(SCC2=NNC(=O)C2)cc1`, the inhibition in [8] is 11.5%.
In the case of `COc1cc(OC)c2cc(C(=O)N/N=C/c3cccc(OC)c3O)[nH]c2c1`, the results for the inhibition in experiment [1], in experiment [4] and in experiment [5] were 39.4% (active), 17.7% and 6.13%, respectively.
For the compound `Cc1cc(C)c(S(=O)(=O)/N=C2/C=C(Sc3ncn[nH]3)C(=O)c3ccccc32)cc1C`, the inhibition in experiment [1] is 17.7%; in experiment [9], 27.3%; in experiment [10] it was 77.8% (active); in experiment [11] it was 72.5% (active); in experiment [12] it was 39.7% (active).
With `COc1cccc2c1C(=O)c1c(O)c3c(c(O)c1C2=O)C[C@](O)(C(C)=O)C[C@H]3O[C@@H]1C[C@@H](N)[C@@H](O)[C@@H](C)O1`, the inhibition in [1] was 40.8% (active); in experiment [9], 67% (active); in experiment [10], 104% (active); in [11], 92.5% (active); in [12], 77.3% (active); in experiment [6] it was 40.6% (active). Besides, the inhibition in experiment [7] is 41.1%.
For `CN1CCN(c2ccc(NC(=O)c3ccc(-c4ccc(Br)cc4)o3)cc2)CC1`, the inhibition in [1] was 37.4% (active); in experiment [9], 0.51%; in experiment [10] it was 52% (active); in experiment [11], 50.9% (active); in experiment [12] it was 13.1%.
Take `COc1ccc(N2CCN(c3ncnc4c3[nH]c3ccccc34)CC2)cc1`: the inhibition in experiment [1] is 28% (active); in [4], 3.21%; in experiment [5], 24.6%.
Consider `C=CCNC(=O)c1ccccc1SCc1c(C)noc1C`, for which the inhibition in [8] was 3.92%.
`COC(=O)CCCC1=CC2=C(c3ccccc3)C(=O)C(C)(OC(=O)C3CCCC3)C(=O)C2=CN1c1ccc(OC)cc1` (stereo unspecified): in experiment [8], the inhibition was 16.9%.
As for `O=C1C(Cl)=C(Nc2ccc3cn[nH]c3c2)C(=O)c2ccccc21`, the values for the inhibition in [1], in [6] and in [7] were 31.7% (active), -24% and 52.9% (active), respectively.
The matching figures for `Cc1ccc(C(C)C)c(OCc2ccc(C(=O)N/N=C/c3ccc(O)c(O)c3)cc2)c1`: -9.52%, -11% and 62.6% (active).
On to `CCOC(=O)c1c(NC(=O)c2ccc(S(=O)(=O)N(C)CC3CCCO3)cc2)sc2c1CC(C)(C)NC2(C)C` (stereo unspecified), for which the inhibition in [8] was 4.04%.
In the case of `CN(C)S(=O)(=O)c1cccc(NC(=S)N/N=C/c2cc(Br)ccc2O)c1`, the inhibition in [1] is 16.8%; in [2], 55.4% (active); in experiment [3] it was 59.2% (active); in experiment [6] it was -15.5%; in experiment [7], 24.2%.
Consider `CCc1ccc(S(=O)(=O)/N=C2\C=C(Nc3ccc(O)cc3)C(=O)c3ccccc32)cc1`, for which the inhibition in experiment [1] is 36.8% (active); in [9] it was 90.1% (active); in experiment [10] it was 105% (active); in [11] it was 96% (active); in experiment [12], 94.3% (active).
Consider `C(=N\Nc1nc2ccccc2[nH]1)/c1cccc2cccnc12`, for which the inhibition in experiment [1] is 60.2% (active); in [2], 44.8% (active); in experiment [3], 8.83%; in experiment [9], 49.4% (active); in experiment [10], 74% (active); in experiment [11], 64.3% (active). The inhibition in experiment [12] is 23.9%.
Consider `CCN(C(=O)COC(=O)c1cc(NS(=O)(=O)c2ccc(Cl)c([N+](=O)[O-])c2)ccc1O)C1CCCCC1`, for which the inhibition in [8] was 32.6%.
Turning to `COc1cccc(/C=N/NC(=O)c2cc3c(OC)ccc(OC)c3[nH]2)c1O`, the inhibition in experiment [1] was 32.6% (active); in experiment [4], 28.5%; in experiment [5], 29.7% (active); in experiment [6], -23.7%; in experiment [7] it was 28.4%.
Consider `COCCn1c(N)c(C(=O)NCC2CCCO2)c2nc3ccccc3nc21` (stereo unspecified), for which the inhibition in experiment [1] was 15.1%; in [9], 26.9%; in experiment [10], 47.2% (active); in experiment [11] it was 50.4% (active); in experiment [12], -14.9%.
As to `COc1ccc2c(c1)OC(O)(C(F)(F)C(F)F)CC2=O` (stereo unspecified), the inhibition in experiment [8] was 5.88%.
Turning to `CC(=O)C1C(=O)c2c(cccc2[N+](=O)[O-])C1=Nc1ccc(S(N)(=O)=O)cc1` (stereo unspecified), the inhibition was 30.2% (active) in experiment [1], -19.4% in [6] and 2.35% in [7].
With `O=[N+]([O-])c1ccc(-c2nc(-c3cccs3)c(-c3cccs3)[nH]2)cc1`, the inhibition in experiment [1] was 21.5%; in [9], 15.5%; in experiment [10], 59.5% (active); in [11], 50.8% (active); in experiment [12] it was -8.61%.
Take `CCCn1nc([N+](=O)[O-])c(C(C#N)c2nc3ccccc3s2)c(Cl)c1=O` (stereo unspecified): the inhibition in experiment [1] was 28.7% (active); in [6] it was 20.4%; in [7], 20.3%.
Take `O=C1C(SCCO)=C(SCCO)C(=O)c2ccccc21`: the inhibition in [1] is 38.3% (active); in experiment [9], 26.2%; in experiment [10] it was 76.3% (active); in [11], 74.8% (active); in [12], 46.1% (active).
As to `COc1ccc2c(c1)[nH]c1c(N3CCN(Cc4ccc5c(c4)OCO5)CC3)ncnc12`, the inhibition in experiment [1] was 14.8%; in [10], 50.2% (active); in experiment [11] it was 53.7% (active).
For `COc1cccc(-c2nc(NC(C)C)c3ccccc3n2)c1O`, the inhibition in [1] was 23.6%; in [9], 21.2%; in experiment [10], 46.5% (active); in experiment [11] it was 57% (active); in [12], -1.3%.

Values taken from PubChem BioAssay.
